Here are results for 11 compounds from PubChem BioAssay (NCATS).

Assay [1] is described as follows: qHTS for Inhibitors of the Functional Ribonucleoprotein Complex (vRNP) of Lymphocytic Choriomeningitis Arenaviruses (LCMV): Viability assay - alamar blue signal for LCMV Primary Screen (AID 1347085; calls by dose curve; tested in HEK293 reporter line; further: nearly all actives have a fitted effect of over 80% in size). For orientation: Quantitative high-throughput screening tests each substance at several concentrations.
Assay [2] addresses Nucleoprotein (Lymphocytic choriomeningitis virus (strain Armstrong)) (UniProt P09992). Kind of assay: qHTS for Inhibitors of the Functional Ribonucleoprotein Complex (vRNP) of Lymphocytic Choriomeningitis Arenaviruses (LCMV): LCMV Primary Screen - GLuc reporter signal (AID 1347086; calls by dose curve; further: nearly all actives have a fitted effect of over 70% in size).
Assay [3] can be described thus: qHTS of pediatric cancer cell lines to identify multiple opportunities for drug repurposing: Primary screen for TC32 cells (AID 1347089). Further: nearly all actives have a fitted effect of over 60% in size. In outline:
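TC32 cells, 500-1,000/well in growth medium, compound-treated 48 h at 37 °C; viability from CellTiter-Glo luminescence. Primary screen: MIPE 11-point (0.78 nM–46 µM final), NPC 8-point (0.59 nM–46 µM final); confirmatory at 11-point dilutions.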

Assay [4] can be described thus: qHTS of pediatric cancer cell lines to identify multiple opportunities for drug repurposing: Primary screen for DAOY cells (AID 1347090). Further: nearly all actives have a fitted effect of over 55% in size. In outline:
(§1)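 Viability measured as metabolically active cells via CellTiter-Glo luminescence following 48 hours of compound exposure, 11-point dilutions in confirmatory testing. 500-1,000 cells/well plated 5 hours before dosing; controls were DMSO and 2.3 µM bortezomib.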

Assay [5] in a line: qHTS of pediatric cancer cell lines to identify multiple opportunities for drug repurposing: Primary screen for SJ-GBM2 cells (AID 1347091). In outline:
as §1

A short description of assay [6]: qHTS of pediatric cancer cell lines to identify multiple opportunities for drug repurposing: Primary screen for A673 cells (AID 1347092). Further: nearly all actives have a fitted effect of over 45% in size. In outline:
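A673 cells (500-1,000 cells/well) were treated 48 hours at 37 degrees C with compounds at 11-point (0.78 nM to 46 µM) or 8-point (0.59 nM to 46 µM) dilutions. Viability read by CellTiter-Glo luminescence; concentration-response curves fitted.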

Assay [7] can be described thus: qHTS of pediatric cancer cell lines to identify multiple opportunities for drug repurposing: Primary screen for SK-N-MC cells (AID 1347093). In outline: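 Metabolically active cells were quantified by ATP-dependent luminescence (CellTiter-Glo, 15 min at room temperature) following 48 h treatment. Cells had been plated at 500-1,000 per well and settled for 5 h beforehand.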

The nature of assay [8]: qHTS of pediatric cancer cell lines to identify multiple opportunities for drug repurposing: Primary screen for BT-37 cells (AID 1347094). In outline:
(§2)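 Phenotypic viability qHTS, 48 h compound exposure, CellTiter-Glo luminescence read-out; multi-concentration dosing so that potency and efficacy derive directly from the primary screen's curves.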

A short description of assay [9]: qHTS of pediatric cancer cell lines to identify multiple opportunities for drug repurposing: Primary screen for U-2 OS cells (AID 1347096). Further: nearly all actives have a fitted effect of over 50% in size. The method in brief: (§3)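 Viability after 48 h compound treatment at 37C, 500-1,000 cells/well, read as ATP luminescence with CellTiter-Glo. Primary screens used 11-point (MIPE, 0.78 nM-46 µM) or 8-point (NPC, 0.59 nM-46 µM) final concentrations; follow-up screens used 11-point dilutions.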

A short description of assay [10]: qHTS of pediatric cancer cell lines to identify multiple opportunities for drug repurposing: Primary screen for Saos-2 cells (AID 1347097). Further: nearly all actives have a fitted effect of over 40% in size. The method in brief: as §2
A short description of assay [11]: qHTS of pediatric cancer cell lines to identify multiple opportunities for drug repurposing: Primary screen for NB1643 cells (AID 1347099). Further: nearly all actives have a fitted effect of over 50% in size. The method in brief:
as §2

Assay [12] in a line: qHTS of pediatric cancer cell lines to identify multiple opportunities for drug repurposing: Primary screen for LAN-5 cells (AID 1347100). The method in brief:
as §3

Assay [13] can be described thus: qHTS of pediatric cancer cell lines to identify multiple opportunities for drug repurposing: Primary screen for BT-12 cells (AID 1347101). Further: nearly all actives have a fitted effect of over 25% in size. In outline:
(§4)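 Cells (500-1,000/well) rested 5 h, then received compounds for 48 h; metabolically active cells were measured by CellTiter-Glo luminescence. Final concentrations spanned up to 46 µM (MIPE, 11-point) or 0.59 nM-46 µM (NPC, 8-point) in primary screens, 11-point in follow-ups.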

A short description of assay [14]: qHTS of pediatric cancer cell lines to identify multiple opportunities for drug repurposing: Primary screen for Rh18 cells (AID 1347102). Further: nearly all actives have a fitted effect of over 65% in size. In outline: as §3
Assay [15] can be described thus: qHTS of pediatric cancer cell lines to identify multiple opportunities for drug repurposing: Primary screen for OHS-50 cells (AID 1347103). Further: nearly all actives have a fitted effect of over 40% in size. In outline: as §4
Assay [16] is described as follows: qHTS of pediatric cancer cell lines to identify multiple opportunities for drug repurposing: Primary screen for RD cells (AID 1347104). Further: nearly all actives have a fitted effect of over 55% in size. In outline:
as §2

Assay [17] in a line: qHTS of pediatric cancer cell lines to identify multiple opportunities for drug repurposing: Primary screen for MG 63 (6-TG R) cells (AID 1347105). Further: nearly all actives have a fitted effect of over 50% in size. The method in brief:
as §2

Assay [18] is described as follows: qHTS of pediatric cancer cell lines to identify multiple opportunities for drug repurposing: Primary screen for control Hh wild type fibroblast cells (AID 1347106). Further: nearly all actives have a fitted effect of over 55% in size. The method in brief:
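Cells (500-1,000/well) in growth media were settled 5 h at 37 degrees C, then given compounds for 48 h. Viability was read as CellTiter-Glo luminescence. Primary runs used MIPE at 11 points (0.78 nM-46 µM) and NPC at 8 points (0.59 nM-46 µM); follow-ups used 11 points.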

Assay [19] in a line: qHTS of pediatric cancer cell lines to identify multiple opportunities for drug repurposing: Primary screen for SK-N-SH cells (AID 1347098). Further: nearly all actives have a fitted effect of over 65% in size. The method in brief: as §4
The nature of assay [20]: qHTS of pediatric cancer cell lines to identify multiple opportunities for drug repurposing: Primary screen for NB-EBc1 cells (AID 1347095). The method in brief:
as §2

Structures are written as SMILES. Results filed as inconclusive are left out. Calls of active or inactive are those of the source. Unless noted, the call rests on the fitted dose curve; in most records, active means well fitted curve in the direction sought with a large enough effect; inconclusive means small, poorly fitted or top-dose-only effect, or another doubt; inactive means no such curve, though single readings can be large; an effect the other way counts as inactive or inconclusive.
Potency means the concentration at half of the fitted maximal effect.

Chain of Nucleoprotein (Lymphocytic choriomeningitis virus (strain Armstrong)) (P09992 whole entry, looked up): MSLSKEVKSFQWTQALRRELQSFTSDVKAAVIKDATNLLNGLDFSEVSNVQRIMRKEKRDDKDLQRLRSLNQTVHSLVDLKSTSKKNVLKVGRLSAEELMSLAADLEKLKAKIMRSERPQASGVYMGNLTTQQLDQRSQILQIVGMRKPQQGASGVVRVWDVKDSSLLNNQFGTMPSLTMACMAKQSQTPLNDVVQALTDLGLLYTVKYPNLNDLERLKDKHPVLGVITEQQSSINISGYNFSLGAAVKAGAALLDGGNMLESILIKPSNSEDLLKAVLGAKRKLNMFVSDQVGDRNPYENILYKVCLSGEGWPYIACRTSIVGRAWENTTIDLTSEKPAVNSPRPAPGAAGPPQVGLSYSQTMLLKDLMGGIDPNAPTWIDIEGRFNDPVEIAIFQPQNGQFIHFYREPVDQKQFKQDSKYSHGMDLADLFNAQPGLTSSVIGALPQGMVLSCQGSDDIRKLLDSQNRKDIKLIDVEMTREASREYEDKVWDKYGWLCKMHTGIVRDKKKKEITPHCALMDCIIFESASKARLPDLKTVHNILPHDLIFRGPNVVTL

Turning to `CC(C)(C)[C@]1(O)C[C@@H]2OC(=O)C[C@@]23C(=O)O[C@@H]2OC(=O)[C@H](O)C213` (stereo partly specified), the Potency entry in assay [1], in assay [2], in [3], in [4], in assay [5] and in assay [6] was “inactive” each time. For the same compound, the Potency result in assay [7], in [8], in assay [9], in assay [10], in assay [11] and in [12] was “inactive” throughout. Besides, the Potency result in [13], in [14], in [15], in [16], in assay [17] and in assay [18] was “inactive” throughout.

`Cc1[nH]nc2ccc(-c3cncc(OC[C@@H](N)Cc4c[nH]c5ccccc45)c3)cc12`: the Potency in assay [1] is 432 nM (active); in [2] it was 243 nM (active); in [3], 1860 nM (active); in [4], 1870 nM (active); in assay [5] it was 1050 nM (active); in assay [6] it was 118 nM (active). In addition, the Potency in [7] is 264 nM (active); in assay [8], 1530 nM (active); in [19], 304 nM (active); in assay [12], 166 nM (active); in assay [13], 1530 nM (active); in [14], 2960 nM (active). In addition, the Potency in [16] was 1480 nM (active); in assay [17] it was 2350 nM (active). For the same compound, the Potency entry in assay [9] was “inactive”.

Regarding `O=C(N[C@H]1CN2CCC1CC2)c1ccc(Cl)cc1`, the Potency entry in [1], in [2], in [3], in assay [5], in assay [20] and in assay [9] was “inactive” in each case. For the same compound, the Potency result in assay [12] and in assay [13] was “inactive” throughout. The Potency was 18700 nM (active) in assay [4]; 5900 nM (active) in [6]; 1660 nM (active) in [7]; 6810 nM (active) in assay [19]; 2640 nM (active) in [11]; 26400 nM (active) in assay [16].

As to `CCOCCOC(C)=O`, the Potency entry in assay [1], in assay [2], in assay [3], in assay [4], in assay [5] and in assay [6] was “inactive” each time. The Potency result in assay [7], in assay [8], in [20], in assay [9], in assay [10] and in assay [19] was “inactive” throughout. The Potency result in assay [11], in [12], in assay [14], in assay [16], in [17] and in assay [18] was “inactive” in each case.

For the compound `O=[N+]([O-])c1c(Cl)c(Cl)cc(Cl)c1Cl`, the Potency entry in assay [1], in [2], in assay [3], in assay [4], in assay [5] and in [6] was “inactive” throughout. Besides, the Potency entry in assay [8], in [20], in assay [9], in assay [10], in assay [19] and in assay [11] was “inactive” throughout. Moreover, the Potency result in assay [12], in assay [13], in [14], in [15], in [16] and in assay [17] was “inactive” each time. Further, in [18], the Potency result is “inactive”.

Take `CCCCC(CC)COC(=O)c1ccccc1C(=O)OCC(CC)CCCC` (stereo unspecified): the Potency entry in assay [1], in assay [2], in assay [3], in assay [4], in assay [5] and in assay [6] was “inactive” each time. For the same compound, the Potency result in assay [7], in assay [8], in assay [9], in [11], in [12] and in assay [13] was “inactive” throughout. Further, the Potency entry in assay [14], in assay [15], in assay [16], in assay [17] and in assay [18] was “inactive” throughout.

For the compound `CN[C@@H](C)[C@H](O)c1ccccc1`, the Potency result in assay [1], in [2], in assay [3], in assay [4], in [5] and in assay [6] was “inactive” each time. The Potency entry in assay [7], in [8], in assay [9], in assay [10], in assay [19] and in assay [11] was “inactive” throughout. In addition, the Potency entry in [12], in assay [13], in [14], in assay [15], in [16] and in assay [17] was “inactive” in each case. In [18], the Potency result is “inactive”.

For `O=[N+]([O-])/N=C1\NCCN1Cc1ccc(Cl)nc1`, the Potency result in assay [1], in [2], in assay [3], in assay [4], in assay [5] and in assay [6] was “inactive” in each case. In addition, the Potency entry in assay [7], in [8], in [9], in assay [19], in assay [11] and in assay [12] was “inactive” in each case. Also, the Potency entry in assay [13], in [14], in assay [15], in [16], in assay [17] and in assay [18] was “inactive” each time.

With `c1cc2c(cc1[C@H]1OC[C@H]3[C@H]1CO[C@H]3c1ccc3c(c1)OCO3)OCO2`, the Potency result in [1], in assay [2], in [3], in assay [4], in assay [5] and in assay [6] was “inactive” in each case. Moreover, the Potency entry in [7], in assay [8], in assay [9], in [10], in [11] and in assay [12] was “inactive” in each case. In addition, the Potency result in [13], in [14], in assay [16], in [17] and in [18] was “inactive” in each case.

Take `O=S(=O)(O)C(F)(F)C(F)(F)C(F)(F)C(F)(F)F`: the Potency entry in [1], in assay [2], in assay [3], in [4], in assay [5] and in assay [6] was “inactive” in each case. The Potency result in [7], in [8], in assay [20], in [9], in assay [19] and in assay [11] was “inactive” each time. Moreover, the Potency result in [12], in assay [13], in assay [14], in assay [16], in assay [17] and in assay [18] was “inactive” in each case.

On to `COC1=CC(C)=C[C@@H](C)[C@@H](O)[C@@H](C)CC(C)=CC=C[C@H](OC)[C@H]([C@@H](C)[C@@H](O)[C@H](C)[C@@]2(O)C[C@@H](O)[C@H](C)[C@@H](C(C)C)O2)OC1=O`, for which the Potency in [1] was 34.3 nM (active); in assay [2], 48.5 nM (active); in [3] it was 330 nM (active); in assay [4] it was 2.3 nM (active); in [5], 1 nM (active); in assay [6], 3.7 nM (active). Also, the Potency in assay [7] was 2.1 nM (active); in assay [8], 3.4 nM (active); in assay [20], 1 nM (active); in [9], 37200 nM (active); in [10], 29600 nM (active); in [19], 13.6 nM (active). Further, the Potency in assay [11] is 9.3 nM (active); in assay [13] it was 4.9 nM (active); in [14], 14800 nM (active); in assay [15], 1.4 nM (active); in assay [17] it was 5.9 nM (active); in assay [18], 41.8 nM (active).
